KB-V1 cytotox – kills drug-selected multidrug resistant KB-V1 cells; KB-V1 MDR cells viability, CellTiter-Glo, 72 h; AID 1347076; Potency, µM (highest dose often 46.1 µM), actives largely listed as cytotoxic; actives 3.4% (n = 400,000); also: % is scaled to controls: 0 for no effect and ±100 for the full control effect; nearly all actives have a fitted effect of over 60% in size
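Following 72 h at 37 degrees C with compound, KB-V1 cell viability was read by CellTiter-Glo luminescence, medium being phenol-red-free DMEM plus 10% FBS; concentration-response parameters came from normalized, curve-fitted qHTS data.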
MCF10A rerep – induces DNA re-replication in MCF 10a normal breast cells | MCF 10A DNA re-replication, Hoechst nuclear intensity, 48 h | Potency, µM (series often up to 46.1 µM), for inactives: at the top dose activity, positive = re-replication, most hits filed as activators | actives 2.9% (n = 350,000); also: % of control where 0% means no effect; nearly all actives have a fitted effect of over 50% in size
HT1080 IDH1KD tx – kills HT-1080 cells with IDH1 knockdown; HT-1080 IDH1 knockdown viability, ATP luminescence, 48 h; actives 2% (n = 360,000); Potency, µM (top dose mostly 46.1 µM), for inactives: at the highest dose activity, negative = toxicity, hits mostly cytotoxic; AID 686971;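 also: 0% = DMSO wells and -100% = cell-free medium wells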
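In this qHTS, HT-1080 cells depleted of IDH1 are exposed for 48 h at 37 °C to compound titrations. Toxicity is scored from CellTiter-Glo luminescence, with DMSO as full viability and medium alone as none.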
KB-3-1 tox – KB-3-1 parental cell cytotoxicity. actives 1.4% (n = 400,000). KB-3-1 viability, CellTiter-Glo ATP luminescence, 72 h. AID 1347075. Potency, µM (series often up to 46.1 µM), usual class: cytotoxic; also: % is scaled to controls: 0 for no effect and ±100 for the full control effect; nearly all actives have a fitted effect of over 60% in size
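Cytotoxicity measured as CellTiter-Glo luminescence after 72 h at 37 C. Compound titrations were pinned onto drug-naive KB-3-1 parental adenocarcinoma cells grown in DMEM with 10% FBS, and normalized data fitted to concentration-response curves.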
SW480 rerep – induces DNA re-replication in SW480 colon adenocarcinoma cells; SW480 DNA re-replication, Hoechst DNA content imaging, 48 h; Potency, µM (titrated, usually from 46.1 µM), for inactives: top-dose re-replication activation, actives largely listed as activators; actives 1.8% (n = 340,000); also: % of control where 0% means no effect; nearly all actives have a fitted effect of over 55% in size
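Per well, 250 cells were exposed to pinned compound for 48 hr. Nuclear DNA was visualised with Hoechst (40 min, 37 C) and total object intensity recorded by fluorescence scanning.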
HT1080-NT tox – kills 2HG-producing HT-1080-NT fibrosarcoma cells; HT-1080-NT fibrosarcoma viability, CellTiter-Glo ATP luminescence, 48 h; Potency, µM (doses to about 46.1 µM), for inactives: at the highest dose activity, negative = less viability, hits mostly cytotoxic; actives 1.6% (n = 360,000); AID 686970;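 also: NT is the 2HG producing partner of a matched IDH1 knockdown line; 0% = DMSO-treated cells and -100% = media-only wells without cells; nearly all actives have a fitted effect of over 55% in size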
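Luminescent CellTiter-Glo readout after 48 hours of compound exposure at 37 degrees C defined viability of HT-1080-NT cells. Activity was normalized to DMSO wells and cell-free media wells; concentration-response curves were fitted and assigned curve classes.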
* = called active by the depositor; i = inactive; u = inconclusive; x = not tested or not shown; [ ] = remark or other dose. In the library only some 8% were active in any assay of this set; here they are far more common. Calls follow the shape of the dose curve; as a rule, active = well fitted curve in the direction sought with a large enough effect; inconclusive = small, poorly fitted or top-dose-only effect, or another doubt; inactive = no such curve, though single readings can be large; an effect the other way counts as inactive or inconclusive. Potency is read from the fitted curve at half-maximal effect.

SMILES	KB-V1 cytotox	MCF10A rerep	HT1080 IDH1KD tx	KB-3-1 tox	SW480 rerep	HT1080-NT tox
O=C(c1ccc(S(=O)(=O)Nc2ccccc2F)cc1)N1CCCC1	i	8%	-3%	i	-5%	-13%
O=C(CNC(=O)c1ccc(Cl)cc1)OC1CCOC1=O (stereo not drawn)	i	13%	16%	i	-2%	1%
Cc1ccc(C(=O)C[n+]2cccc3cccc(O)c32)cc1	i	x	x	i	x	x
COc1cc(OC)c(NS(=O)(=O)c2c(C(=O)N3CCCCCC3)c(C)n(C)c2C)cc1Cl	i	x	x	i	x	x
CC(=O)N1CCN(S(=O)(=O)c2cccc(C(=O)OCc3ccc(F)cc3)c2)CC1	i	x	-11%	i	x	-13%
Cc1nn(-c2ccccc2)c(C)c1C(=O)OCC(=O)N1c2ccccc2NC(=O)C1(C)C	i	29%	-11%	i	-2%	0%
CC(C(=O)O)c1ccc2c(c1)Cc1cccnc1O2 (stereo not drawn)	x	-2%	x	x	-3%	x
COc1cc2c3c(cccc3c1)C(=O)N(CCN1CCCC1)C2=O	10µM*	x	8.2µM*	u	x	13µM*
CNC(=S)N1N=C(c2cccs2)CC1c1ccc(OC)cc1 (stereo not drawn)	i	u	-17%	i	-3%	-15%
CCn1ncc(C2=NOC(C(=O)NCC(C)C)C2)c1C (stereo not drawn)	i	0%	11%	i	-3%	22%
CC(=O)Nc1ccc(S(=O)(=O)NC2=C(N3CCN(c4ccc(F)cc4)CC3)C(=O)c3ccccc3C2=O)cc1	u	16µM*	u	i	16µM*	u
CC(C)(C)C1CCc2c(sc(NC(=O)c3cccs3)c2C(N)=O)C1 (stereo not drawn)	i	5.6µM*	-4%	i	u	-8%
CCc1c(C)nc2ncnn2c1N1CCCC(C(=O)NCc2cccs2)C1 (stereo not drawn)	16µM*	13%	2%	u	-9%	-14%
COc1cc(Cl)c(C)cc1NC(=O)c1cnc(N2CCCCC2)c2ccccc12	i	x	x	i	x	x
COc1cccc(C(=O)Nc2c(C(=O)N3CCN(c4ccc(F)cc4)CC3)oc3ccccc23)c1	u	x	x	i	x	x
CCCOc1ccc(-c2nc(N3CCCCC3)c3ccccc3n2)cc1	i	x	x	i	x	x
NC(Cc1ccccc1)c1csc(Nc2nncc3ccccc23)n1 (stereo not drawn)	23µM*	x	u	u	x	u
COc1ccc(OC)c2sc(NC(=O)CCS(=O)(=O)c3ccccc3)nc12	i	21µM*	5%	u	4%	6%
NC(=O)c1oc2ccccc2c1NC(=O)c1nc2ccccc2s1	i	12%	26%	i	17%	19%
CC(C)(NC(=O)c1ccccc1)c1nc2ccccc2s1	i	-17%	1%	i	-10%	2%
CC(=O)Nc1cccc(Oc2cc(C#N)c(C#N)cc2N2CCCCCC2)c1	23µM*	7%	u	u	-4%	u
CCn1cc(C(=O)N2CCN(c3ccccc3)CC2)c(=O)c2cc(S(=O)(=O)N3CCCC3)ccc21	i	x	x	i	x	x
COc1ccccc1Nc1nnc(C)c(=O)[nH]1	i	-3%	-3%	i	-1%	-2%
O=C(CCCl)Nc1nc2c(s1)CCc1ccccc1-2	i	18µM*	9.2µM*	u	u	9.2µM*
CCN(CC)C(=O)CSc1nnc2nnc3cc(C)ccc3n12	21µM*	2%	-6%	i	14%	4%
SMILES	KB-V1 cytotox	MCF10A rerep	HT1080 IDH1KD tx	KB-3-1 tox	SW480 rerep	HT1080-NT tox
COc1ccc(C2c3ccc(O)cc3Oc3ncn4nc(-c5cccnc5)nc4c32)cc1OC (stereo not drawn)	i	0%	15µM*	u	u	16µM*
C=CCc1ccccc1OCC(O)CN1CCN(c2ccc(OC)cc2)CC1 (stereo not drawn)	i	16%	3%	i	3%	0%
COc1ccc(Cn2nnnc2CN(Cc2cc3cc(C)ccc3[nH]c2=O)C2CCCC2)cc1	16µM*	23µM*	15%	i	14%	0%
CCc1ccc(S(=O)(=O)/N=C2\C=C(Nc3ccc(O)cc3)C(=O)c3ccccc32)cc1	u	3.7µM*	2.9µM*	2.9µM*	5.8µM*	2.9µM*
COc1ccc2c(C)nc(Nc3nc(C)c(C)c(=O)[nH]3)nc2c1	7.3µM*	17%	u	3.7µM*	19%	u
Cc1c(C(=O)N(C)CCOc2ccccc2)oc2c(Cl)cccc12	21µM*	u	12%	i	0%	3%
CCCOc1ccc(C(=O)NNC(=S)NC(=O)c2cccs2)cc1	u	-5%	21µM*	u	u	u
CCN(c1cccc(C)c1)S(=O)(=O)c1ccc2c(c1)CCN2C(C)=O	23µM*	u	u	u	u	u
CCCCOC(=O)Cn1nnc2sc(-c3ccccc3)cc2c1=O	i	x	x	i	x	x
O=C(NCc1ccc(F)cc1)C1CCCN(c2nc3ccsc3c(=O)s2)C1 (stereo not drawn)	u	12µM*	-6%	i	u	-9%
CCCOc1ccc(OCCOCCNCc2ccccc2)cc1	8.2µM*	u	-2%	i	u	-14%
CCS(=O)(=O)N1CCC(C(=O)NCCc2ccc(C)cc2)CC1	i	28%	0%	i	-2%	-2%
CCOCCCNC(=O)/C(C#N)=C/c1ccc(-c2ccc(S(=O)(=O)N3CCOCC3)cc2)o1	16µM*	u	-1%	i	u	-13%
COc1cc(NC(=O)CSc2nc(C3CC3)nc3ccccc23)cc(OC)c1	i	u	u	i	u	13µM*
CCOc1ccccc1NC(=O)N1CCc2c(sc(C)c2CC)C1c1ccccc1 (stereo not drawn)	u	x	x	i	x	x

High-throughput results: PubChem, National Center for Advancing Translational Sciences (NCATS)
